These results are taken from the supplement of paper PMC10849652.

About 7,900 targets were measured; listed, in parts, are those with a hit and a random draw of the rest. About 0.6% of all pairs of compound and target were hits. Unmarked numbers belong to inactive results.

Test in all cases: log2 fold change, soluble protein after heating vs DMSO (PISA); higher = thermal stabilisation; K562 cells, 10 uM, 30 min; active = over 0.2 and 3.5 SD of the protein, either way, in both replicates (recomputed)
Compound in assay [1]: CC[C@@H]1C(=O)N(C)c2cnc(Nc3ccc(C(=O)NC4CCN(C)CC4)cc3OC)nc2N1C1CCCC1
In outline: (§1)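 K562 cells (2×10^6 cells/mL) were treated with 10 μM compound for 30 min, and aliquots were heated for 3 min over 48°C-58°C. Pooled aliquots were extracted in PBS with 0.5% NP-40 at 4°C, and the supernatant after 21,000xg for 90 min was measured by TMTpro 16plex LC-MS/MS with channel sums equalised. Reported thermal stability, relative to control samples and from duplicates, is a log2 fold change.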

Compound in another assay: CC[C@@H]1C(=O)N(C)c2cnc(Nc3ccc(C(=O)N[C@H]4CC[C@H](N5CCN(CC6CC6)CC5)CC4)cc3OC)nc2N1C(C)C [volasertib]
In outline:
as §1

Compound in assay [2]: CC[C@H](C)N1C=C(C2=C(C=C(C=C21)C3=CN=C(C=C3)N4CCNCC4)C(=O)NCC5=C(C=C(NC5=O)C)C)C
In outline:
as §1

Compound in another assay: CC[C@H](C)[C@@H](C(=O)N[C@@H]([C@@H](C)O)C(=O)N[C@@H](CC(C)C)C(=O)[C@]1(CO1)C)NC(=O)[C@H]([C@@H](C)CC)N(C)C(=O)C [epoxomicin]
In outline: as §1

Compound in assay [3]: CCn1c(C(=O)N(C2CC2)C2CC2)cc2c3c(ncn3C)c(Nc3cc(C)n(C)n3)nc21
In outline:
as §1

Compound in assay [4]: CCn1cc(-c2ccnc3[nH]c(-c4cccc(CN(C)C)c4)cc23)c(-c2ccc(NC(=O)N(C)C)cc2)n1
In outline: as §1

Compound in assay [5]: CN(C)CC(=O)Nc1ccc2[nH]c(=O)c3ccccc3c2c1
In outline:
as §1

Compound in a further assay: CN(CCOC1=CC=C(C=C1)C[C@H]2C(=O)NC(=O)S2)C3=CC=CC=N3 (racemic) [rosiglitazone]
Put shortly:
as §1

Compound in assay [6]: CN1C2=C(C3=C1C(=O)N(N=C3)CC4=CC(=CC=C4)N)SC(=C2)S(=O)C
In outline: as §1

Compound in assay [7]: CN1CCC(CNc2ccc3ncc(-c4cccc(OC(F)(F)F)c4)n3n2)CC1
Put shortly: as §1

Sequence of UniProt Q92947 (Q92947 whole entry, looked up): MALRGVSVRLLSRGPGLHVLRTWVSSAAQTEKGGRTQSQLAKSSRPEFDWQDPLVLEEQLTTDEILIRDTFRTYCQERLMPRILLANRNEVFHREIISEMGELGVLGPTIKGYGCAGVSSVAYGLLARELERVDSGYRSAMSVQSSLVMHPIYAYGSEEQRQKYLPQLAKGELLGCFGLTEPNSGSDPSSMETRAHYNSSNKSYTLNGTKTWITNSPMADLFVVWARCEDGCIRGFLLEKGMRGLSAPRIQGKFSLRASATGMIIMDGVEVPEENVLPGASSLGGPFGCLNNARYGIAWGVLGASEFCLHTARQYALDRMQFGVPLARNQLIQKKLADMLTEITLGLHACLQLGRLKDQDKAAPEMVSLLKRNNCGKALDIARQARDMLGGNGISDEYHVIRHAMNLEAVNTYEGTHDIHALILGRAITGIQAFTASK
Sequence of UniProt Q9UJ14 (Q9UJ14 whole entry, looked up): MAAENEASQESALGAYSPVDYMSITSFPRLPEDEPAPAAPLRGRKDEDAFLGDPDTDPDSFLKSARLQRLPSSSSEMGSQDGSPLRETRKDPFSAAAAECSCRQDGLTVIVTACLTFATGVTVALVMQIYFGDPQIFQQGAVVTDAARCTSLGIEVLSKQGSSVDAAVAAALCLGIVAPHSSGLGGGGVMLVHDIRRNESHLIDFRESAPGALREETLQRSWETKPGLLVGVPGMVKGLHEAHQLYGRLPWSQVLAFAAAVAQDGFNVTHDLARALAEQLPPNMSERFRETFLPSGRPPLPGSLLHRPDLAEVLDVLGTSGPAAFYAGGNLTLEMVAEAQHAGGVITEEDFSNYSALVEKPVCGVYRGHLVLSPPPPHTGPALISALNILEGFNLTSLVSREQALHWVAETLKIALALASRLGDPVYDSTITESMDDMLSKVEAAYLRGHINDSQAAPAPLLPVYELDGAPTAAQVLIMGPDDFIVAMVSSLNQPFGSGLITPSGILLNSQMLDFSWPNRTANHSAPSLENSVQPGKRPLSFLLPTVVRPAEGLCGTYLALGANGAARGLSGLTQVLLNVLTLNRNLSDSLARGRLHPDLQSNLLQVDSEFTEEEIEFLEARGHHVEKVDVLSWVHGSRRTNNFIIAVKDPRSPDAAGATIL
Sequence of UniProt Q00688 (Q00688 whole entry, looked up): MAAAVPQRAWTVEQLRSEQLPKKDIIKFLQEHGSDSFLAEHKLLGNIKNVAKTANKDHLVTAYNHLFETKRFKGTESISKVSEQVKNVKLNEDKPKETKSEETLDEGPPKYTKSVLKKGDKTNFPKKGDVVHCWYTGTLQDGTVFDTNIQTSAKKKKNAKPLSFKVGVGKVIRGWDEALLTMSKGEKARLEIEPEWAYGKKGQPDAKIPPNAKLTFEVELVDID
Sequence of UniProt Q9BUJ2 (Q9BUJ2 whole entry, looked up): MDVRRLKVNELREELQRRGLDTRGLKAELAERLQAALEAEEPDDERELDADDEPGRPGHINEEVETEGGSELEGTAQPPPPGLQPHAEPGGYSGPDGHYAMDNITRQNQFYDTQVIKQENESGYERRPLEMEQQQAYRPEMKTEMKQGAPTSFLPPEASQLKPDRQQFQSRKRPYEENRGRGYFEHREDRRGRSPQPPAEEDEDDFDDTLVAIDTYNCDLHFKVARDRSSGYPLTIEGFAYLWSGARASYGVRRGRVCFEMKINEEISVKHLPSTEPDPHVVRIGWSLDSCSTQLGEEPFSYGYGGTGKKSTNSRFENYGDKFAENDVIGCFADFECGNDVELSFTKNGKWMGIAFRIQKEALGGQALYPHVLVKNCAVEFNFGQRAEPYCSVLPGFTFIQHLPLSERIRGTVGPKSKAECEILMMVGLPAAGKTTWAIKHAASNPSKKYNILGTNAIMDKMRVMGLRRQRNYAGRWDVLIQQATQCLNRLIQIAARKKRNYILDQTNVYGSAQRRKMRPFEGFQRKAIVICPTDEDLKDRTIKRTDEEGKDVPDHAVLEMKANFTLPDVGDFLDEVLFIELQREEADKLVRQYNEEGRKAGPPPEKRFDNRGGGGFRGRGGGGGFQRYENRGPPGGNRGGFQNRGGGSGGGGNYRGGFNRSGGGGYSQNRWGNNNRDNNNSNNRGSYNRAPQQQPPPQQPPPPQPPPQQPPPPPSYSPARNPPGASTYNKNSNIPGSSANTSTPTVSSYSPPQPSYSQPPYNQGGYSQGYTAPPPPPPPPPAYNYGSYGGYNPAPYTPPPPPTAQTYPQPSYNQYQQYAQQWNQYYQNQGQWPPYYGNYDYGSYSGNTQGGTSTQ
Sequence of UniProt P00390 (P00390 whole entry, looked up): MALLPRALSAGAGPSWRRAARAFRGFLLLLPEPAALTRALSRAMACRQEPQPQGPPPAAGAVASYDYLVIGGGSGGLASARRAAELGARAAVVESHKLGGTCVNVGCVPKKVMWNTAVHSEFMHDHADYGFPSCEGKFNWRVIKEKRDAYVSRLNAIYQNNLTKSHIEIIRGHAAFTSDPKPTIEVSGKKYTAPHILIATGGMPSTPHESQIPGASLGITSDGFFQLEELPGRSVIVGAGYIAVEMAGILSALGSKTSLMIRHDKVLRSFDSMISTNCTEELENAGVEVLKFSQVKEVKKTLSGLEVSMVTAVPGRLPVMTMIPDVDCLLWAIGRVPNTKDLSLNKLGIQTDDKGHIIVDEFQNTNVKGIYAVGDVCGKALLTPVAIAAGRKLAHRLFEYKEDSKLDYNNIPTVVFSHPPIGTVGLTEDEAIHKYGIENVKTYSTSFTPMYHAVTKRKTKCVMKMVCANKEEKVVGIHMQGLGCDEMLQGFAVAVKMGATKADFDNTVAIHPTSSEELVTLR
Sequence of UniProt Q6Y7W6 (Q6Y7W6 whole entry, looked up): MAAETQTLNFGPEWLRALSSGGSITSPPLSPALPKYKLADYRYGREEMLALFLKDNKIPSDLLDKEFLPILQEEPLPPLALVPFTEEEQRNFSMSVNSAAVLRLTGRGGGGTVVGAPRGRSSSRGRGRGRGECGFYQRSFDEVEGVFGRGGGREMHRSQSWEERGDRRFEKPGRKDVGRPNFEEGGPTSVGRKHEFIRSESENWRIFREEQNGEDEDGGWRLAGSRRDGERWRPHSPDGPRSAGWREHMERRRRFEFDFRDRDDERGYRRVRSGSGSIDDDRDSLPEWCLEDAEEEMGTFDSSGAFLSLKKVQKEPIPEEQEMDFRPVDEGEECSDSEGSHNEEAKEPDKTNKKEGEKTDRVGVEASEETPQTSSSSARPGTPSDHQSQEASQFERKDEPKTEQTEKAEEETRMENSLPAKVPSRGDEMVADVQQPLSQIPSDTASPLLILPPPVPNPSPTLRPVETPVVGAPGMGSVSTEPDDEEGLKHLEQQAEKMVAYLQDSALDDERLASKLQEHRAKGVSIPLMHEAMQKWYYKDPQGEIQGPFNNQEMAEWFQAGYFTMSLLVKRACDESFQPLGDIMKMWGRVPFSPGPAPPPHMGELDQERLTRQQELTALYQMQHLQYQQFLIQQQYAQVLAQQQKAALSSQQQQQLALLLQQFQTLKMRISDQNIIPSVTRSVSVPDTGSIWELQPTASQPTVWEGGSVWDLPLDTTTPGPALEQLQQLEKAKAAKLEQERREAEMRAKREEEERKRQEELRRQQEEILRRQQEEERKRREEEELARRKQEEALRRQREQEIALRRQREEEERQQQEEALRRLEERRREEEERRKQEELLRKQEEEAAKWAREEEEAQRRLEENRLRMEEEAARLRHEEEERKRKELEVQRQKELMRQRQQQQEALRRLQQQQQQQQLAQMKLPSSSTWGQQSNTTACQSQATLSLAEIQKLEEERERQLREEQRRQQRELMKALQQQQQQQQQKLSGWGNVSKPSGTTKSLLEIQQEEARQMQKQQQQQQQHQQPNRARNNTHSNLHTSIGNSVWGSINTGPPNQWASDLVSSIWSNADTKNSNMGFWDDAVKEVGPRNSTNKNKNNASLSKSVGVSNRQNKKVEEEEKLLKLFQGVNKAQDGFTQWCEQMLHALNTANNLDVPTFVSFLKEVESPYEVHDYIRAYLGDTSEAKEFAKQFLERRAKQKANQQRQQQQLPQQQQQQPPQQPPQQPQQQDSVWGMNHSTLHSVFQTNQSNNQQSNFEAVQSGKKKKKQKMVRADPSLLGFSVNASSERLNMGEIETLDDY
Sequence of UniProt Q92917 (Q92917 whole entry, looked up): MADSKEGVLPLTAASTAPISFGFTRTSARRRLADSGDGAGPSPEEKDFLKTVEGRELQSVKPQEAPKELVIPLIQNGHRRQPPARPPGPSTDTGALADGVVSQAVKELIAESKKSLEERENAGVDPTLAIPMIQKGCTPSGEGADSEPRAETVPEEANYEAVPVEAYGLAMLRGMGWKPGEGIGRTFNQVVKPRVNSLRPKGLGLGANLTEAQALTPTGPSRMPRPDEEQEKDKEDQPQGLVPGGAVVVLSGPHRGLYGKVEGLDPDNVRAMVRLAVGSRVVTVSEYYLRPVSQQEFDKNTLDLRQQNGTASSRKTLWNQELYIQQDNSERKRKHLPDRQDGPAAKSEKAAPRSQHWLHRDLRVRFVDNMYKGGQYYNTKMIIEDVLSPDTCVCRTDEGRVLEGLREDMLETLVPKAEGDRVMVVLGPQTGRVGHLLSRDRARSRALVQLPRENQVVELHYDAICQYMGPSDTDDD
Sequence of UniProt P55084 (P55084 whole entry, looked up): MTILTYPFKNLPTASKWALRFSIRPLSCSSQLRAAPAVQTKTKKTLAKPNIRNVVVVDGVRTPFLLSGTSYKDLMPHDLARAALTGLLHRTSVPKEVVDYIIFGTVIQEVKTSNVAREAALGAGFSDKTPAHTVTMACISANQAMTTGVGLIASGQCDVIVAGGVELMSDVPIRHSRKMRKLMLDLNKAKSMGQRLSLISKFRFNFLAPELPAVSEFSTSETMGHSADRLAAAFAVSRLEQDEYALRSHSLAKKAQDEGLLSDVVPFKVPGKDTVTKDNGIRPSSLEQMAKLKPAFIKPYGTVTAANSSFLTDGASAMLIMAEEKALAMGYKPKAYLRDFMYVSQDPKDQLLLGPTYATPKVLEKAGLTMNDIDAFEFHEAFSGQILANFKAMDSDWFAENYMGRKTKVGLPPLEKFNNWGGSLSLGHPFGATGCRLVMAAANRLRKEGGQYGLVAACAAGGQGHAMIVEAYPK

For the target HADHB (UniProt P55084), the log2 fold change in assay [1] is 0.082; in the assay with volasertib, 0.462; in assay [2], 0.123; with epoxomicin it was 0.05; in assay [3], 0.161; in assay [4], -0.223. Besides, the log2 fold change in assay [5] was 0.015; in the assay with rosiglitazone, -0.039; in assay [6], -0.058; in assay [7] it was -0.223.

Take IGF2BP2 (UniProt Q9Y6M1): the log2 fold change was 0.176 in assay [1]; -0.076 with volasertib; -0.063 in [2]; -0.203 with epoxomicin; 0.016 in [3]; 0.076 in assay [4]. The log2 fold change was 0.01 in [5], -0.044 with rosiglitazone, 0.432 in [6] and -0.016 in assay [7].

For the target GLB1 (UniProt P16278), the log2 fold change is -0.707 (active) in assay [1]; -1.11 (active) with volasertib; 0.007 in assay [2]; -0.01 with epoxomicin; 0.038 in assay [3]; 0.057 in [4]. Besides, the log2 fold change in [5] is 0.002; with rosiglitazone, -0.023; in assay [6], 0.037; in assay [7] it was -0.751 (active).

Take FKBP3 (UniProt Q00688): the log2 fold change in [1] is 0.006; in the assay with volasertib it was 0.075; in assay [2], 0.03; in the assay with epoxomicin it was 0.037; in [3], 0; in assay [4], -0.001. The log2 fold change in assay [5] is 0.001; in the assay with rosiglitazone, -0.002; in assay [6], -0.065; in [7], 0.015.

As for GCDH (UniProt Q92947), the log2 fold change was -0.029 in [1]; 0.039 with volasertib; -0.003 in assay [2]; 0.024 with epoxomicin; -0.021 in [3]; -0.051 in assay [4]. The log2 fold change in assay [5] was 0.008; with rosiglitazone it was 0.013; in assay [6], -0.048; in [7], 0.072.

As for GSR (UniProt P00390), the log2 fold change was 0.04 in assay [1]; 0.034 in the assay with volasertib; -0.038 in [2]; 0.001 with epoxomicin; -0.023 in [3]; -0.008 in assay [4]. Further, the log2 fold change in assay [5] was -0.018; in the assay with rosiglitazone, 0.024; in assay [6], -0.071; in [7], -0.02.

GTF2B (UniProt Q00403): the log2 fold change in assay [1] was -0.076; in the assay with volasertib, -0.323 (active); in assay [2], 0.091; with epoxomicin it was 0.096; in assay [3], -0.04; in [4], -0.015. Moreover, the log2 fold change was 0.147 in [5], 0.083 with rosiglitazone, -0.002 in assay [6] and -0.193 in assay [7].

Take HNRNPK isoform 2 (UniProt P61978): the log2 fold change in assay [1] was -0.143; with volasertib, -0.271 (active); in assay [2], 0.062; with epoxomicin, 0.003; in assay [3], -0.027; in assay [4], -0.027. Moreover, the log2 fold change in assay [5] is 0; with rosiglitazone it was 0.022; in [6], -0.01; in assay [7], -0.216 (active).

Consider GIGYF2 (UniProt Q6Y7W6), for which the log2 fold change in [1] is -0.093; in the assay with volasertib, -0.52 (active); in assay [2] it was 0.02; with epoxomicin, 0; in assay [3], -0.046; in [4], -0.039. Further, the log2 fold change was 0.032 in assay [5], 0.069 with rosiglitazone, 0.021 in assay [6] and -0.221 (active) in assay [7].

Regarding GINS2 (UniProt Q9Y248), the log2 fold change is -0.011 in assay [1]; -0.07 with volasertib; 0.171 in assay [2]; 0.014 in the assay with epoxomicin; 0.008 in assay [3]; -0.135 in assay [4]. Also, the log2 fold change was 0.06 in assay [5], 0.058 in the assay with rosiglitazone, 0.064 in assay [6] and 0.062 in assay [7].

As to GGT7 (UniProt Q9UJ14), the log2 fold change in [1] is 0.029; with volasertib it was -0.063; in [2] it was -0.069; with epoxomicin, 0.079; in assay [3], -0.013; in [4] it was -0.124. In addition, the log2 fold change in assay [5] is 0.081; with rosiglitazone, 0.005; in assay [6], 0.02; in assay [7] it was 0.023.

Regarding HLTF (UniProt Q14527), the log2 fold change is -0.063 in [1]; -0.178 with volasertib; 0.017 in assay [2]; 0.158 in the assay with epoxomicin; -0.025 in [3]; -0.113 in assay [4]. Besides, the log2 fold change is 0.056 in [5], 0.025 with rosiglitazone, -0.009 in assay [6] and 0.201 in assay [7].

On to HIST2H2BF isoform 2 (UniProt Q5QNW6), for which the log2 fold change in assay [1] is -0.043; with volasertib it was 0.153; in assay [2], -0.079; in the assay with epoxomicin it was -0.243; in assay [3] it was 0.017; in [4] it was 0.231. Also, the log2 fold change was -0.22 in [5], -0.055 in the assay with rosiglitazone, 0.398 in assay [6] and 0.084 in assay [7].

HNRNPUL1 (UniProt Q9BUJ2): the log2 fold change was 0.051 in [1]; -0.069 in the assay with volasertib; 0.014 in assay [2]; 0.019 in the assay with epoxomicin; -0.029 in assay [3]; 0.004 in assay [4]. The log2 fold change was 0.013 in assay [5], -0.001 with rosiglitazone, 0.099 in [6] and 0.031 in [7].

GPKOW (UniProt Q92917): the log2 fold change in assay [1] was -0.056; in the assay with volasertib, -0.217; in [2], 0.101; with epoxomicin, -0.021; in assay [3] it was -0.063; in assay [4] it was -0.049. Besides, the log2 fold change was 0.039 in assay [5], 0.045 with rosiglitazone, 0.022 in assay [6] and -0.248 in [7].
